The antibiotic and cytotoxicity screens of Wong et al. (2023)
The campaign covered roughly 39,000 compounds. About 3,300 (8.5%) were called active. The entries come from a sample that favours actives as a whole.

tested on: HepG2; assay: cytotoxicity call (relative viability < 0.9); details: 10 µM

SMILES	cytotoxicity call
COCCOC(=O)N1C(=O)[C@@]2(c3cc(C#CC4=CCCCC4)ccc31)[C@H](c1ccc(OCCO)cc1)N1[C@H](c3ccccc3)[C@H](c3ccccc3)OC(=O)[C@H]1[C@@H]2C(=O)N1CCN(c2ncccn2)CC1	inactive
Cc1ccc(S(=O)(=O)Nc2ccc3c(c2)C(=O)N([C@@H](C)CO)C[C@H](C)[C@@H](CN(C)C(=O)Nc2ccc(C(F)(F)F)cc2)OCCCC[C@H](C)O3)cc1	active
CC(C)OC(=O)[C@H](C)N[P@](=O)(OC[C@H]1O[C@@H](n2ccc(=O)[nH]c2=O)[C@@](C)(O)[C@@H]1O)Oc1ccccc1	inactive
Cc1cc(C)nc(C#N)n1	inactive
C[C@@H]1CCCCO[C@H](CN(C)Cc2ccc3c(c2)OCO3)[C@@H](C)CN([C@H](C)CO)C(=O)c2cc(NC(=O)Nc3ccc4c(c3)OCO4)ccc2O1	inactive
C[C@@H]1CN([C@@H](C)CO)C(=O)c2cc(NS(=O)(=O)c3ccc(Cl)cc3)ccc2O[C@@H](C)CCCCO[C@@H]1CN(C)Cc1ccc2c(c1)OCO2	inactive
CCCNC(=O)c1cc2c(c(-c3cccc(-c4cccc(F)c4)c3)n1)[C@@H](CCO)N([S@](=O)C(C)(C)C)C2	inactive
COc1ccc(S(=O)(=O)N(C)C[C@@H]2OCCCC[C@H](C)Oc3ccc(NC(=O)Nc4ccc(F)cc4)cc3C(=O)N([C@H](C)CO)C[C@@H]2C)cc1	inactive
C[C@H](CO)N1C[C@H](C)[C@H](CN(C)Cc2ccc(Cl)c(Cl)c2)Oc2ccc(NS(=O)(=O)c3ccc(F)cc3)cc2CC1=O	inactive
COc1ccc(CN(C)C[C@H]2OCCCC[C@H](C)Oc3ccc(NC(=O)Nc4ccc(C(F)(F)F)cc4)cc3C(=O)N([C@H](C)CO)C[C@H]2C)cc1	active
Cc1noc(C)c1NC(=O)N(C)C[C@@H]1Oc2c(NC(=O)c3ccc(-c4nccs4)cc3)cccc2C(=O)N([C@@H](C)CO)C[C@@H]1C	inactive
CC(C)NC(=O)Nc1cccc2c1O[C@@H](CN(C)S(=O)(=O)c1ccc(Cl)cc1)[C@@H](C)CN([C@H](C)CO)C2=O	inactive
COc1ccc(S(=O)(=O)N(C)C[C@@H]2Oc3ccc(NC(=O)C4CC4)cc3C(=O)N([C@@H](C)CO)C[C@@H]2C)cc1	inactive
CCNC(=O)C[C@H]1CC[C@H]2[C@@H](COC[C@@H](O)CN2C(=O)Nc2c(C)noc2C)O1	inactive
CC(C)N1C[C@H](C)[C@@H](CN(C)Cc2ccc(Oc3ccccc3)cc2)Oc2c(NC(=O)C3CCN(C)CC3)cccc2C1=O	active
C[C@H](CO)N1C[C@H](C)[C@@H](CN(C)Cc2ccc(C(=O)O)cc2)OCCCC[C@H](C)Oc2ccc(NS(=O)(=O)c3ccccc3)cc2C1=O	inactive
C[C@@H]1CN([C@H](C)CO)C(=O)c2cc(NC(=O)Cn3cnnn3)ccc2O[C@H]1CN(C)C(=O)Nc1cccc2ccccc12	active
CC(C)NC(=O)N(C)C[C@@H]1Oc2c(NC(=O)C3CCOCC3)cccc2C(=O)N([C@H](C)CO)C[C@@H]1C	inactive
C[C@H](CO)N1C[C@H](C)[C@H](CN(C)C(=O)Nc2ccc(C(F)(F)F)cc2)Oc2ccc(NC(=O)C3CCCCC3)cc2C1=O	inactive

SMILES	cytotoxicity call
Cc1cc(C(=O)Nc2cccc3c2O[C@H](CN(C)C(=O)Nc2ccc4c(c2)OCO4)[C@H](C)CN([C@@H](C)CO)C3=O)n(C)n1	inactive
OC[C@H]1O[C@H](n2cnc3cncnc32)[C@@H](O)[C@@H]1O	active
C[C@@H]1CN([C@H](C)CO)C(=O)Cc2cc(NC(=O)C3CC3)ccc2O[C@H]1CN(C)Cc1ccc(Oc2ccccc2)cc1	inactive
C[C@@H]1CCCCO[C@@H](CN(C)C(=O)Nc2ccc3c(c2)OCO3)[C@H](C)CN([C@H](C)CO)C(=O)c2cc(NC(=O)NC3CCCCC3)ccc2O1	inactive
CC(C)NC(=O)N(C)C[C@H]1Oc2ccc(NC(=O)Cc3ccccc3)cc2C(=O)N([C@H](C)CO)C[C@H]1C	inactive
COCC(=O)N1C[C@H](C)[C@@H](OC)CN(C)C(=O)c2ccc(NC(=O)c3ccc(OC)cc3)cc2OC[C@H]1C	inactive
CCN1CCC[C@@H]1CN1CNC(=S)NC1	active
O=C(C[C@@H]1C=C[C@@H](NC(=O)c2cccnc2)[C@@H](CO)O1)NCc1ccncn1	inactive
C[C@H](CO)N1C[C@H](C)[C@H](CN(C)Cc2ccc(-c3ccccc3)cc2)Oc2c(NC(=O)Nc3ccc(F)cc3)cccc2C1=O	inactive
Cc1ccc(S(=O)(=O)N(C)C[C@H]2OCCCC[C@@H](C)Oc3ccc(NC(=O)Nc4c(C)noc4C)cc3C(=O)N([C@H](C)CO)C[C@@H]2C)cc1	inactive
COc1ccc(NC(=O)N(C)C[C@@H]2OCCCC[C@@H](C)Oc3ccc(NC(=O)C4CCCCC4)cc3C(=O)N([C@H](C)CO)C[C@H]2C)cc1	inactive
CN1CCN(C(=O)C[C@H]2CC[C@H]3[C@@H](COC[C@@H](O)CN3C(=O)C3CC3)O2)CC1	inactive
COc1ccc(NC(=O)Nc2ccc3c(c2)C(=O)N([C@H](C)CO)C[C@@H](C)[C@@H](CN(C)Cc2ccc(Oc4ccccc4)cc2)O3)cc1	inactive
C=CCC[C@@H](Cc1ccc(F)cc1)C(=O)OC[C@@H](Cc1ccccc1)NC(=O)[C@H](CC=C)CC(=O)N[C@@H](CO)Cc1ccccc1	inactive
COc1ccc(S(=O)(=O)Nc2ccc3c(c2)C(=O)N([C@H](C)CO)C[C@@H](C)[C@@H](CN(C)CC2CCCCC2)OCCCC[C@@H](C)O3)cc1	active
CN1CCN(C)[C@@H](CO)C1	inactive
CCOC(=O)c1cc(C(=O)OCC)n(C)n1	inactive
C[C@@H]1CN([C@H](C)CO)S(=O)(=O)c2ccc(C#Cc3ccncc3)cc2O[C@@H]1CN(C)S(=O)(=O)c1ccccc1	active
C[C@@H]1CCCCO[C@H](CN(C)C(=O)c2ccncc2)[C@H](C)CN([C@H](C)CO)C(=O)c2cc(NS(C)(=O)=O)ccc2O1	inactive
